TGFb inhibitor = TGF-b pathway inhibition. Potency, µM (top dose mostly 46.1 µM), inactives show at the top dose activity, negative = inhibition, actives largely listed as inhibitors. HepG2 CAGA-GFP TGF-b/SMAD3 reporter, GFP fluorescence, 18 h; TGF-beta stimulated, 500 pg/mL final. 1.2% of 410,000 active; further: potency means the concentration at half of the fitted maximal effect; on the % scale 0 is the no-effect control and ±100 the full control effect; nearly all actives have a fitted effect of over 65% in size
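GFP signal (ex488/em500-530) from TGF-beta-stimulated HEPG2 CAGA-GFP cells, 500 pg/mL final, 18 h at 37 degrees C in DMEM plus 1% FBS, normalized to unstimulated and DMSO-stimulated controls.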
ASM inhibitor = human S-ASM enzyme inhibition; P17405; placental ASM, HMU-PC fluorogenic substrate, 60 min; Potency, µM (doses to about 57.5 µM), for the others: at the top dose activity change, negative = inhibition, most hits filed as inhibitors; 0.006% of 340,000 active; AID 504937; further: potency means the concentration at half of the fitted maximal effect
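HMU-PC0 cleavage (9 uM final) by human placental ASM, 60 min at 37 °C following 10 min compound exposure at RT; stopped at pH 10, fluorescence Ex 386/Em 447 nm.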
HepG2 tox = counter-screen for TGF-b inhibitors: cytotoxicity in HepG2 cells | HepG2 CAGA-GFP viability, ATP luminescence, 18 h | Potency, µM (doses to about 46.1 µM), for the others: at the highest dose activity change, negative = cytotoxicity, actives largely listed as cytotoxic | 0.76% of 410,000 active; further: potency means the concentration at half of the fitted maximal effect
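CellTiter-Glo luminescence gave cytotoxicity after 18 hours at 37 degrees C. The cells were HepG2 CAGA-GFP in 1% FBS DMEM, stimulated with 500 pg/mL TGF-beta after compound addition. %Activity was normalised to no-cell wells (complete cell-killing) and DMSO (no toxicity), and curves were fitted and classified.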
TDP1 cell CPT = growth inhibition of DT40 Tdp1-/-;hTDP1 cells with camptothecin (screen for TDP1 inhibitors); chicken DT40 Tdp1-/-;hTDP1 cells + 20 nM CPT, ATP luminescence, 48 h; 12% of 420,000 active; Potency, µM (top dose mostly 46.2 µM), without a hit: top-dose activity change, negative = growth inhibition, most hits filed as inhibitors; further: potency means the concentration at half of the fitted maximal effect; on the % scale 0 is the no-effect control and ±100 the full control effect; nearly all actives have a fitted effect of over 55% in size
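Chicken DT40 Tdp1-/- cells stably complemented with human TDP1 were seeded at 400 cells/well in medium containing 20 nM camptothecin, exposed to pin-transferred compounds, and grown at 37 °C for at least 48 hr. Viability was read as ATP luminescence.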
IL-1B inflam inh = inhibitors of inflammasome signaling (IL-1 beta secretion). activity change, % at 57.5 µM. THP-1 LPS/ATP IL-1B secretion, AlphaLISA, 16 h; stronger effect = lower value. 4.7% of 360,000 active; in the data active means activity change below about -50%; inconclusive means mostly about -30% to -49%; further: on the % scale 0 is the no-effect control and ±100 the full control effect
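Secreted IL-1B measured by AlphaLISA bead assay after 16 h compound exposure of THP-1 cells; compounds (final up to 57.5 uM) added 1 h before LPS (250 ng/mL) and ATP (1.25 mM) stimulation; lower signal means less secretion.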
DT40 TDP1 no CPT = qHTS for Inhibitors of human tyrosyl-DNA phosphodiesterase 1 (TDP1): qHTS in cells in absence of CPT; DT40 Tdp1-/- hTDP1 cells, no CPT, ATP luminescence, 48 h; Potency, µM (doses to about 46.2 µM), inactives show at the top dose activity change, negative = growth inhibition, hits mostly inhibitors; 15% of 420,000 active; further: potency means the concentration at half of the fitted maximal effect; on the % scale 0 is the no-effect control and ±100 the full control effect; nearly all actives have a fitted effect of over 55% in size
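DT40 Tdp1-/-;hTDP1 cells, no CPT (DMSO vehicle only), 400 cells/well; compounds pin-transferred; ≥48 hr, 37 °C; CellTiter-Glo 30 min RT dark, luminescence read.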
Active calls of the source: *; ? = inconclusive; nt = no result given; [ ] = dose if it differs, or a comment. A selection: hits, their analogues and other compounds. The true share with any hit is near 19%. Unless noted, the call rests on the fitted dose curve; in most records, active means well fitted curve in the direction sought with a large enough effect; inconclusive means small, poorly fitted or top-dose-only effect, or another doubt; inactive means no such curve, though single readings can be large; an effect the other way counts as inactive or inconclusive.

SMILES	TGFb inhibitor	ASM inhibitor	HepG2 tox	TDP1 cell CPT	IL-1B inflam inh	DT40 TDP1 no CPT
CC(=O)Nc1cccc(-c2ccnc3c2CC(C)(C(=O)Nc2ccc4c(c2)OCO4)O3)c1 (stereo unspecified)	-19%	nt	-15%	0.65µM*	44	0.65µM*
CCOC(=O)[C@H]1[C@H]2COc3cc(OC)ccc3[C@@H]2N2C(=O)CN(Cc3ccc(C)cc3)C(=O)[C@@]12C	0%	4%	0%	?	-27	?
C[C@@H]1CN([C@@H](C)CO)C(=O)CCCn2nncc2CO[C@H]1CN(C)S(=O)(=O)c1ccccc1C#N	-5%	nt	16%	-9%	30	-20%
O=[N+]([O-])c1ccc(N2CCN(Cc3cccc([N+](=O)[O-])c3)CC2)cc1	-12%	-10%	-18%	?	-62*	4.1µM*
CCOC(=O)c1nnn(CC(=O)N2N=C(c3cc(C)ccc3C)CC2c2ccc(OC)cc2)c1C(=O)OCC (stereo unspecified)	-18%	-15%	-25%	29µM*	-8	15µM*
CC1(C(=O)O)CCC(C(=O)NNC(=O)c2ccccc2Cl)C1(C)C (stereo unspecified)	23%	-2%	22%	8%	nt	12%
COC(=O)c1sccc1S(=O)(=O)N1CCN(c2cccc(C)c2C)CC1	-1%	nt	0%	?	nt	23µM*
Cc1cc(N2CCN(C(=O)c3[nH]c(C(F)(F)F)nc3-c3ccccc3)CC2)c2ccccc2n1	?	nt	-53%	16µM*	43	15µM*
COc1ccc(-c2cn3c(n2)sc2cc(C(=O)Nc4cc(Cl)ccc4C)ccc23)cc1	-5%	nt	7%	6.5µM*	nt	2.9µM*
O=C(c1ccc(=O)[nH]c1)N(Cc1cccs1)C1(C(=O)NC2CCCC2)CCCCC1	-8%	3%	-3%	-1%	0	-6%
CCCCn1c(O)c(/C=C2\C=NN=C2c2ccccc2)sc1=S	-8%	-17%	-82%	?	-85*	?
CCN(CC)c1ccc(C(=O)NCc2ccc3c(c2)CCN3C(=O)c2ccccc2)cc1	-1%	nt	4%	21µM*	nt	23µM*
Cc1ccc(Nc2c(-c3ccc(C)cc3)nc3c(C)cccn23)cc1	0%	nt	-36%	15µM*	nt	?
S=C(NCc1ccccc1)N1CCN(c2ccccc2)CC1	-3%	2%	-9%	13%	-19	?
Cc1cc(C)c2oc(=O)cc(CN3CCC(C)CC3)c2c1	0%	3%	0%	?	-5	26µM*
Cc1ccc(CNc2nc(C)c(-c3ccn(CCN4CCOCC4)n3)s2)o1	nt	nt	nt	25%[9.04 µM]	nt	1%
O=C(O)CCCC1(C(=O)O)CCCC1	16%	1%	-9%	1%	22	-5%
CSc1cccc(NC(=S)N2CCC(c3ccccc3)C2)c1 (stereo unspecified)	-20%	-1%	-24%	-17%	?	16µM*
COc1ccccc1C(=O)Nc1ccc2oc(-c3cccc(Cl)c3Cl)nc2c1	-29%	nt	2%	-2%	nt	-8%
Cc1ccc(-c2nnc(Nc3ccccc3)c3ccccc23)cc1S(=O)(=O)NCc1nc2ccccc2[nH]1	?	nt	2%	?	nt	?
Cc1ccc(-n2ncc3c(NC4CCCCC4)ncnc32)cc1Cl	15%	nt	-6%	21µM*	nt	16µM*
Cc1ccc(-n2cc(CN3CCCN(C=O)CC3)c(-c3ccc(F)cc3)n2)cc1	-10%	-6%	-11%	?	?	?
CCCCn1c(N)c(N(CCOC)C(=O)c2cccc(S(=O)(=O)N(CC)c3ccccc3)c2)c(=O)[nH]c1=O	0%	11%	5%	-2%	14	?
COc1cc(OC)cc(-c2c(C#Cc3ccsc3)c3cc(-c4ccccc4OC)ccc3n2C)c1	8%	214%	2%	?	-4	-28%
